# Many of the other results were omitted from the sample, so the strongest signals are more common in it than they were.
# B1: Pp2-A2 (Arabidopsis thaliana), Q07098 (protein)
# chain: MPSNGDLDRQIEQLMECKPLSEADVRTLCDQARAILVEEYNVQPVKCPVTVCGDIHGQFYDLIELFRIGGNAPDTNYLFMGDYVDRGYYSVETVSLLVALKVRYRDRLTILRGNHESRQITQVYGFYDECLRKYGNANVWKYFTDLFDYLPLTALIESQVFCLHGGLSPSLDTLDNIRSLDRIQEVPHEGPMCDLLWSDPDDRCGWGISPRGAGYTFGQDIAAQFNHNNGLSLISRAHQLVMEGFNWCQDKNVVTVFSAPNYCYRCGNMAAILEIGENMEQNFLQFDPAPRQVEPDTTRKTPDYFL
# Assays:
# Assay in all cases: glycan array binding signal (z-score within array); higher = stronger binding
# Conditions in all cases: glycan notation: IUPAC condensed, linker removed
# [1] = target: Fuc(a1-2)Gal(b1-3)[Fuc(a1-4)]GlcNAc(b1-2)Man(a1-3)[Fuc(a1-2)Gal(b1-3)[Fuc(a1-4)]GlcNAc(b1-2)Man(a1-6)]Man(b1-4)GlcNAc(b1-4)GlcNAc
# Method in brief: (§1)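 Negative Z-scores can be read as non-binding. The Z-score is calculated within each array and then averaged across arrays of one protein sequence at different concentrations or buffers and across linkers. Arrays, 3228 in all, were curated from the Consortium for Functional Glycomics database and kept only where the protein sequence was available.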
# [2] = target: Fuc(a1-2)[Gal(a1-3)]Gal(b1-4)GlcNAc
# Method in brief: as §1
# [3] = target: Fuc(a1-2)[GalNAc(a1-3)]Gal(b1-3)GalNAc(a1-3)[Fuc(a1-2)]Gal(b1-4)GlcNAc
# Method in brief: as §1
# [4] = target: Fuc(a1-3)[Gal(b1-4)]GlcNAc(b1-6)[Gal(b1-3)GlcNAc(b1-3)]Gal(b1-4)Glc
# Method in brief: as §1
# [5] = target: Fuc(a1-3)[Gal(b1-4)]GlcNAc6S
# Method in brief: as §1
# [6] = target: Fuc(a1-3)[Gal3S(b1-4)]GlcNAc
# Method in brief: as §1
# [7] = target: Gal(a1-3)Gal(b1-4)[Fuc(a1-3)]GlcNAc(b1-2)Man(a1-3)[Gal(a1-3)Gal(b1-4)[Fuc(a1-3)]GlcNAc(b1-2)Man(a1-6)]Man(b1-4)GlcNAc(b1-4)GlcNAc
# Method in brief: as §1
# [8] = target: Gal(b1-3)GalNAc(b1-4)Gal(b1-4)Glc
# Method in brief: as §1
# [9] = target: Gal(b1-4)GlcNAc(b1-3)Gal(b1-4)Glc
# Method in brief: as §1
# [10] = target: Gal3S(b1-4)[Fuc(a1-3)]Glc6S
# Method in brief: as §1
# Gal3S4S(b1-4)GlcNAc = target: Gal3S4S(b1-4)GlcNAc
# Method in brief: as §1
# Gal3S6S(b1-4)GlcNAc6S = target: Gal3S6S(b1-4)GlcNAc6S
# Method in brief: as §1
# Gal4S6S(b1-4)GlcNAc = target: Gal4S6S(b1-4)GlcNAc
# Method in brief: as §1
# Gal6S(b1-4)Glc6S = target: Gal6S(b1-4)Glc6S
# Method in brief: as §1
# Gal6S(b1-4)GlcNAc = target: Gal6S(b1-4)GlcNAc
# Method in brief: as §1
# Gal6S(b1-4)GlcNAc6S = target: Gal6S(b1-4)GlcNAc6S
# Method in brief: as §1
# GalNAc(b1-3)GalNAc = target: GalNAc(b1-3)GalNAc
# Method in brief: as §1
# [11] = target: GlcNAc(a1-4)Gal(b1-4)GlcNAc(b1-3)Gal(b1-4)[Fuc(a1-3)]GlcNAc(b1-3)Gal(b1-4)[Fuc(a1-3)]GlcNAc
# Method in brief: as §1
# [12] = target: GlcNAc(a1-6)Gal(b1-4)GlcNAc
# Method in brief: as §1
# GlcNAc(b1-3)Gal(b1-4)Glc = target: GlcNAc(b1-3)Gal(b1-4)Glc
# Method in brief: as §1
# [13] = target: GlcNAc(b1-4)[GlcNAc(b1-6)]GalNAc
# Method in brief: as §1
# [14] = target: Man(a1-3)[Man(a1-6)]Man(a1-6)[Man(a1-3)]Man
# Method in brief: as §1
# [15] = target: Neu5Ac(a2-3)Gal(b1-4)[Fuc(a1-3)]GlcNAc(b1-3)GalNAc
# Method in brief: as §1
# [16] = target: Neu5Ac(a2-3)[GalNAc(b1-4)]Gal(b1-4)Glc
# Method in brief: as §1
# [17] = target: Neu5Ac(a2-6)Gal(b1-4)GlcNAc
# Method in brief: as §1
# [18] = target: Neu5Ac(a2-6)Gal(b1-4)GlcNAc(b1-2)Man(a1-6)Man(b1-4)GlcNAc(b1-4)GlcNAc
# Method in brief: as §1
binder,measurement,setting,value
B1,glycan array binding signal (z-score),[1],2.08
same,glycan array binding signal (z-score),[2],-0.404
same,glycan array binding signal (z-score),[3],0.21
same,glycan array binding signal (z-score),[4],-0.662
same,glycan array binding signal (z-score),[5],0.633
same,glycan array binding signal (z-score),[6],-0.461
same,glycan array binding signal (z-score),[7],-0.298
same,glycan array binding signal (z-score),[8],-0.181
same,glycan array binding signal (z-score),[9],-0.032
same,glycan array binding signal (z-score),[10],4.36
same,glycan array binding signal (z-score),Gal3S4S(b1-4)GlcNAc,6.14
same,glycan array binding signal (z-score),Gal3S6S(b1-4)GlcNAc6S,4.5
same,glycan array binding signal (z-score),Gal4S6S(b1-4)GlcNAc,4.54
same,glycan array binding signal (z-score),Gal6S(b1-4)Glc6S,4.11
same,glycan array binding signal (z-score),Gal6S(b1-4)GlcNAc,-0.117
same,glycan array binding signal (z-score),Gal6S(b1-4)GlcNAc6S,2.28
same,glycan array binding signal (z-score),GalNAc(b1-3)GalNAc,-0.683
same,glycan array binding signal (z-score),[11],5.17
same,glycan array binding signal (z-score),[12],-0.835
same,glycan array binding signal (z-score),GlcNAc(b1-3)Gal(b1-4)Glc,-0.721
same,glycan array binding signal (z-score),[13],-0.771
same,glycan array binding signal (z-score),[14],0.061
same,glycan array binding signal (z-score),[15],4.64
same,glycan array binding signal (z-score),[16],-0.213
same,glycan array binding signal (z-score),[17],-0.266
same,glycan array binding signal (z-score),[18],-0.465

# — the supplement of paper PMC8728848
